An excerpt weighted towards active compounds, which were near 7.5% of everything screened.
FLuc counter = qHTS profiling assay for firefly luciferase inhibitor/activator using purifed enzyme and Km concentrations of substrates (counterscreen for miR-21 project). Luciferin 4-monooxygenase (Photinus pyralis), P08659. purified FLuc, Km substrates, luminescence inhibition. Potency, µM (titrated, usually from 57.5 µM), actives largely listed as inhibitors. 360,000 tested, 6.9% active. AID 588342, 2011; further: nearly all actives have a fitted effect of over 55% in size
Target sequence (P08659 whole entry, looked up): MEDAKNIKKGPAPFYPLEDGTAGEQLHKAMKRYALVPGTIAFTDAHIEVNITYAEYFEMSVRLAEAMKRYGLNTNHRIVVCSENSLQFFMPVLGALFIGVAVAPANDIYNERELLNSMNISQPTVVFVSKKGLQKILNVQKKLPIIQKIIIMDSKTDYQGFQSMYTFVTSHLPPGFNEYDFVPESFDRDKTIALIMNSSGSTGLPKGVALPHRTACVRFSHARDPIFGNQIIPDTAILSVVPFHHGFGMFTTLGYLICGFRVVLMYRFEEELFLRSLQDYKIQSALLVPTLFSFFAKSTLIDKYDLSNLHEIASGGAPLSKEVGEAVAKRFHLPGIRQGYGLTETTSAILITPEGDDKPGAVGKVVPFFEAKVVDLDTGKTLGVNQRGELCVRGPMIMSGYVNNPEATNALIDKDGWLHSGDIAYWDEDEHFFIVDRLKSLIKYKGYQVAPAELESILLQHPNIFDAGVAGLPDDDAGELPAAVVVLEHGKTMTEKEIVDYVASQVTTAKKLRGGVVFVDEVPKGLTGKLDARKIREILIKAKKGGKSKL
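Biochemical qHTS of compounds, final roughly 60 µM downward over six points, against 10 nM purified firefly luciferase using Km concentrations of substrates (10 uM D-luciferin, 10 uM ATP) in Tris acetate pH 7.5 buffer; luminescence output.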
Rab9 prom act = qHTS Assay for Rab9 Promoter Activators | Huh7 Rab9 promoter-luciferase reporter, luminescence, 24 h | Potency, µM (highest dose often 9.22 µM), most hits filed as activators | 320,000 tested, 2.8% active; further: nearly all actives have a fitted effect of over 60% in size
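Luciferase signal after 10 min detection reagent at ambient indicates Rab9 promoter upregulation; stably transfected Huh7 cells were treated 24 h with compound in DMSO at 37 °C, 5% CO2.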
ELG1 genotox = qHTS screen for small molecules that induce genotoxicity in human embryonic kidney (HEK293T) cells expressing luciferase-tagged ELG1; HEK293T ELG1-luciferase reporter, luminescence, 16 h; Potency, µM (titrated, usually from 46 µM), actives largely listed as activators; 330,000 tested, 1.3% active; further: nearly all actives have a fitted effect of over 60% in size
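Quantitative HTS format in 1536-well plates. HEK293T ELG1-luciferase reporter cells receive test compound and are incubated 16 hr at 37 °C, 5% CO2; ONE-Glo added, 30 min room temperature, then luminescence read.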
SMN2 splice up = qHTS Assay for Enhancers of SMN2 Splice Variant Expression. HEK293 SMN2-luciferase splicing reporter, luminescence, 30-36 h. AID 1458, 2008. 210,000 tested, 2.8% active. Potency, µM (highest dose often 46.1 µM), hits mostly activators; further: nearly all actives have a fitted effect of over 55% in size
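qHTS luciferase splicing reporter: luminescence rises when SMN2 exon 7 is included in transfected HEK293 cells. Compound exposure lasted 30-36 h at 37C, with 4.5 mM final sodium butyrate as control, followed by a ONE-Glo read.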
Luc counter = Counterscreen for Luciferase (Kinase-Glo TM) Inhibition. Luciferin 4-monooxygenase (Photuris pensylvanica), Q27757. Kinase-Glo luciferase, ATP luminescence, 8 min. Potency, µM (highest dose often 38.3 µM), most hits filed as inhibitors. 200,000 tested, 0.28% active; further: nearly all actives have a fitted effect of over 60% in size
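Compounds were added to a substrate mix at pH 7.2 (50 mM imidazole, 10 uM ATP, within the enzyme's linear range), followed by Kinase-Glo detection reagent; luminescence was measured after 8 minutes at ambient temperature.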
NPC1 prom act = qHTS Assay for NPC1 Promoter Activators; Huh7 NPC1 promoter luciferase reporter, 24 h; Potency, µM (titrated, usually from 9.22 µM), hits mostly activators; 320,000 tested, 2.4% active; further: nearly all actives have a fitted effect of over 60% in size
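Luminescence from an NPC1 promoter-driven luciferase reporter in stably transfected Huh7 cells was measured after 24 h compound treatment at 37 °C, followed by 10 min ambient incubation with luciferase detection reagent.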
Hits are given with their value; . = inactive; ? = inconclusive; / = no result given; [ ] = another dose, or the depositor's remark. The call rests on the fitted dose curve; in most records, active means well fitted curve in the direction sought with a large enough effect; inconclusive means small, poorly fitted or top-dose-only effect, or another doubt; inactive means no such curve, though single readings can be large; an effect the other way counts as inactive or inconclusive.

SMILES | FLuc counter | Rab9 prom act | ELG1 genotox | SMN2 splice up | Luc counter | NPC1 prom act
Cc1ccc(C2=Nc3ccccc3N(CC(=O)Nc3ccccc3C)C(=O)C2)cc1C | 10.7µM | / | / | / | / | /
CCCN(CCC)CCCNC(=O)C1CCN(S(=O)(=O)CC)CC1 | . | / | / | / | / | /
CC[C@]12CCCN3CCc4c(n(c5ccccc45)C(=O)C1)[C@H]32 | / | / | / | / | . | /
COc1ccc(/C=N/Nc2nc(-c3ccc(C)cc3)c(NC(C)=O)s2)cc1OC | 3µM | . | ? | / | / | .
COc1ccc(OC)c(-c2csc(NC(=O)Cc3ccccc3OC)n2)c1 | 9.5µM | . | . | / | / | .
O=c1oc2ccccc2cc1-c1nc(-c2cccs2)cs1 | ? | . | ? | . | . | .
CC(=O)Nc1ccc(OC(=O)CC2SC(=O)NC2=O)cc1 (stereo unspecified) | . | . | . | . | . | .
COCC(C)n1c(C)cc(C(=O)COC(=O)c2oc3ccccc3c2C)c1C (stereo unspecified) | ? | . | . | . | . | .
CCOc1ccc(/C=N/Nc2cc(=O)n(C)c(=O)n2C)cc1 | . | . | . | . | . | .
Cc1ccc(C2=NN3C(=O)c4ccccc4C3C2)cc1 (stereo unspecified) | 17µM | ? | ? | / | / | ?
Cc1ccc(-c2nnc(-c3cccc(Br)c3)o2)cc1 | 4.78µM | ? | 8.2µM | 12.6µM | . | ?
c1ccc2c(CSc3nnc(-c4ccncc4)o3)cccc2c1 | . | . | . | . | . | .
O=c1c2c(nc3cc(-c4cccc(F)c4)[nH]n13)CCC2 | 6µM | 1.1µM | ? | 8.9µM | . | 1.6µM
O=C(c1ccccc1)c1ccc2ccccc2n1 | ? | . | . | . | . | .
CC(C)(C)c1ccc(C(=O)NCC(=O)OCC(=O)Nc2nc(-c3ccc(F)cc3)cs2)cc1 | 13.5µM | . | . | . | . | .
COC(=O)c1ccccc1NC(=O)NCc1ccncc1 | . | . | . | . | . | .
CCOc1ccc(NC(=O)Cn2c(=O)c(CNc3ccc(OC)cc3)cc3ccc(OC)cc32)cc1 | . | / | / | / | / | /
CCN(C(=O)Cc1cccs1)c1nnc(-c2cc(OC)c(OC)c(OC)c2)s1 | . | . | ? | 25µM | . | .
Cc1ccccc1Cn1cc(NC(=O)c2cc(C3CC3)on2)cn1 | 19µM | ? | . | / | / | ?
COc1ccc(C(=O)Nc2nc3ccccc3s2)c(OC)c1 | 0.0151µM | . | . | / | / | ?
Cc1ccc(C)c(NC(=O)CCc2c(C)nn(-c3ccc(N4CCCCC4)nn3)c2C)c1 | ? | . | .[9.26 µM] | / | / | .
Cc1ccc(Nc2nc(-c3cccnc3)cs2)cc1Cl | 4.78µM | ? | 20.6µM | / | / | .
COc1ccc2nc(SCC(=O)Nc3ccc4[nH]c(=O)[nH]c4c3)[nH]c2c1 | 15.1µM | . | . | / | / | .
O=C(Nc1nc2c(F)cccc2s1)c1ccc([N+](=O)[O-])o1 | ? | ? | . | / | / | 4µM
CCOC(=O)c1ccc(N2C=C(C(=O)OC)C(c3ccc(OC)c(O)c3)C(C(=O)OC)=C2)cc1 | 17µM | . | . | / | / | .
SMILES | FLuc counter | Rab9 prom act | ELG1 genotox | SMN2 splice up | Luc counter | NPC1 prom act
O=C(NCc1ccco1)c1cccc(F)c1 | . | / | / | . | . | /
Cc1ccnc(NS(=O)(=O)c2ccc(NC(=O)C(C)(C)Oc3ccc(Cl)cc3)cc2)n1 | ? | / | / | . | / | /
COCc1cc(C)nc2sc3c(c12)NC(c1ccccc1C(=O)O)N(c1cccc(C(F)(F)F)c1)C3=O (stereo unspecified) | ? | / | / | . | / | /
CC(C(=O)N1CCCCC1)n1sc2ccccc2c1=O (stereo unspecified) | 24µM | ? | ? | ? | . | ?
COc1ccc(-c2csc(NC(=O)C3CC(=O)N(c4ccc5c(c4)OCCO5)C3)n2)cc1 (stereo unspecified) | . | . | . | / | / | .
O=C(Nc1ccc(S(=O)(=O)N2CCOCC2)cc1)c1ccc(Br)o1 | . | .[1.84 µM] | . | . | . | .
O=C(Nc1ccc(Cl)cc1)C1=Cc2cc(Cl)ccc2OC1 | .[2.3 µM] | . | . | . | . | .
CCCOC1CCCN(C(=O)c2cc(COc3ccc(F)c(F)c3)on2)C1 (stereo unspecified) | 21µM | 2.8µM | ? | / | / | 2.8µM
Cc1cc2c(s1)c1c(n2C)C(=O)N(Cc2ccccc2F)C1 | . | . | / | / | / | .
